# S1P2 ag: agonists of human S1P2 receptor; actives 0.46% (n = 97,000); S1P2-expressing cell line, agonist reporter read-out; activation, % at 4.5 µM; in the data active = activation above about 16%;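 note: 0% = vehicle low control and 100% = maximal reference agonist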
# GALR2 antag: GALR2 (human) receptor antagonism; O43603; GALR2-expressing cells, antagonist mode; inhibition, % at 4 µM; actives 0.39% (n = 140,000); in the data active = inhibition above about 27%;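 note: cells stimulated with galanin 1-16 at roughly its EC80; 0% = agonist challenge control and 100% = basal control without agonist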
# Target sequence (O43603 whole entry, looked up): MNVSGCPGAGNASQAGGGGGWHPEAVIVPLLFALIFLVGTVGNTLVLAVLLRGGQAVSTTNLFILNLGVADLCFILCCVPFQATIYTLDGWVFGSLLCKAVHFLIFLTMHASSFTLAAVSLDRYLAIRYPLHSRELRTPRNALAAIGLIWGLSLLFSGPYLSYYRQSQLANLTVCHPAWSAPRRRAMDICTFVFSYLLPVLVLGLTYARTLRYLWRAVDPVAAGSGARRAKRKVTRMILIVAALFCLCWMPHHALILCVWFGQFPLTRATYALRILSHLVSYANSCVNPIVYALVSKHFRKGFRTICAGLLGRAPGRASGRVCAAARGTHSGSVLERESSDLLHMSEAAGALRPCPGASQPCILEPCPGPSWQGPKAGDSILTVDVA
# sdo1 growth: compounds rescuing growth of sdo1-depleted yeast, bone marrow failure model. S. cerevisiae sdo1-depleted JHY4D growth rescue, OD600 30 h; active compounds read high; pdr5 snq2 efflux-pump mutant strain. z-score at 10 µM. actives 0.21% (n = 140,000);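 active = z-score above 3 at both the 24 hr and the 30 hr optical density reads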;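 note: z-score against mean and SD of all compound wells on the same plate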
# S1P2 blocker: S1P2 (human) receptor antagonism; O95136; cell-based S1P2 antagonist assay, inhibition at 5 uM; inhibition, % at 5 µM; actives 0.21% (n = 97,000); in the data active = inhibition above about 45%;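 note: CRE beta-lactamase reporter cells expressing human S1P2 stimulated with S1P; 0% = agonist at EC80 alone and 100% = agonist plus reference antagonist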
# GALR2 ag: agonists of human galanin receptor 2 (GALR2); GALR2-expressing cells, agonist activation read-out; activation, % (concentration not given with the values); actives 0.48% (n = 140,000); AID 803; in the data active = activation above about 5%, passing the limit was not always enough;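 note: 0% = vehicle buffer wells and 100% = reference agonist at full effect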
# FAK inh: FAK (human) kinase inhibition. Q05397. biochemical FAK kinase activity assay. inhibition, %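 (tested at 7 µM)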. actives 0.84% (n = 97,000);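 note: 0% = DMSO and 100% = reference compound high control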
# FAK inh conf: confirmation of human focal adhesion kinase (FAK) inhibitors; shares compounds with FAK inh; FAK kinase biochemical inhibition assay; inhibition, % at 7 µM; actives 28% (n = 750); AID 794
# Starred values were filed as active, the others as inactive; x = not tested or not shown. The list is not random: actives were taken first. Their share in the collection is about 1.9%. Cut-off read from the data, not from the text of the source, unless noted: active = inhibition above about 19%; inactive = the rest.
SMILES,S1P2 ag,GALR2 antag,sdo1 growth,S1P2 blocker,GALR2 ag,FAK inh,FAK inh conf
O=C1CC(c2ccccc2)Cc2nc(N3CCc4ccccc4C3)ncc21 (stereo not given),-5,-5,-1.3,1,-1,1,x
CCOc1ccc(C2C(C(=O)OC)=CN(CCOC)C=C2C(=O)OC)cc1,x,5,-0.53,x,4,x,x
CCNC(=S)N(Cc1ccc2c(c1)OCO2)C1CC(=O)N(c2ccc(OC)cc2)C1=O (stereo not given),-7,13,-1.3,-14,-4,-6,x
O=C1N(c2cccc(Cl)c2)C(c2ccc(Cl)cc2)N2CCCN12 (stereo not given),x,15,-0.44,x,-1,x,x
S=C(NCCCn1ccnc1)NC1CCCCC1,x,14,-0.34,x,-2,x,x
O=C1NCCc2c1[nH]c1c(Cl)ccc(Cl)c21,-2,0,-1.4,1,-3,73*,62*
Cn1c(NCc2ccccc2)nc2c1c(=O)n(Cc1ccc(Br)cc1)c(=O)n2C,-3,6,-2,-7,-2,1,x
C=CCNC(=O)c1onc(CSc2cccc(C)c2)c1C(=O)O,-4,4,0.42,5,-3,3,x
CCOC(=O)c1ccc(NC(=O)CSc2nc(C)cc(=O)[nH]2)cc1,-3,-25,-0.09,1,-1,20*,5
C/C(=N\NC(=O)c1ccc(C)cc1C)c1ccc2c(c1)OCO2,x,-2,0.49,x,0,x,x
CC1(C)Cc2c(C#N)c(N3CCN(C(=O)c4ccccc4Cl)CC3)nc(-c3ccco3)c2CS1,-2,-20,-1.8,-14,-119,25*,-1
Cc1ccc(NC(=O)COC(=O)c2cccc3c(=O)c(C)c(-c4ccccc4)oc23)cc1,x,8,-1.7,x,1,x,x
Cc1ccc(NC(=O)Cn2nnc(C(=O)NCc3ccccc3)c2N)cc1C,-7,6,-1.1,22,-2,-2,x
CC(=O)Oc1ccc(-c2csc(Nc3cccnc3)n2)cc1,-5,7,1.4,12,-1,20*,4
C=C(c1cccc2ccccc12)P(=O)(O)O,-6,4,0.99,-10,-4,29*,20*
c1ccc2c(c1)CCN(c1ncnc3c1[nH]c1ccccc13)C2,x,x,-2.8,x,x,x,x
Cc1cccc(N2CSC3=C(C#N)C(c4ccc(C)o4)CC(=O)N3C2)c1 (stereo not given),-1,11,-0.68,-15,-2,24*,9
CCN(CC)C(=O)CSc1nc(N)c2c3c(sc2n1)CC(C)CC3 (stereo not given),2,-2,-2.3,-63,1,28*,32*
Cc1ccc2[nH]c3c(N4CCN(Cc5ccc6c(c5)OCO6)CC4)ncnc3c2c1,-6,-9,-1.5,69*,-1,38*,18
COc1ccccc1NC(=O)c1nn(-c2ccc(Cl)cc2)ccc1=O,0,2,-0.34,-1,-1,25*,3
CSc1nc2ccc3nc(NC(=O)c4cccs4)sc3c2s1,-9,0,-0.12,19,-2,40*,26*
COCCn1c(SCC(=O)NCc2ccco2)nnc1-c1c[nH]c2ccccc12,-1,5,0.26,2,-1,40*,1
O=[N+]([O-])c1ccc2cn(-c3ccccc3)nc2c1,x,0,-0.05,x,1,x,x
Cc1ccc(Nc2ncnc3nc[nH]c23)cc1Cl,-3,-4,-0.36,27,0,31*,10
O=C(Nc1cccc(Cl)c1)ON=C1c2ccccc2-c2ccccc21,-1,-1,-1.1,7,0,39*,5
SMILES,S1P2 ag,GALR2 antag,sdo1 growth,S1P2 blocker,GALR2 ag,FAK inh,FAK inh conf
COCCNC(=O)c1c(N)n(-c2cccc(C)c2)c2nc3ccccc3nc12,10,3,-0.41,-12,4,0,x
O=C(O)CCCC(=O)N1CCN(c2cccc(Cl)c2)CC1,-1,-2,0.82,-3,-1,-1,x
O=c1[nH]cnc2sc3c(c12)CCCC3,-3,7,-0.12,-1,-2,26*,10
c1cncc(-c2nc3ccccc3[nH]2)c1,-1,7,1.6,-3,-2,28*,3
O=C1Nc2ccccc2S/C1=C/Nc1cccc(Cl)c1,-4,11,-0.06,2,2,26*,6
CCCN(CCC)C(=O)CSc1nc2n[nH]c(C)c2c(=N)n1-c1ccc(OCC)cc1,-4,2,-0.92,18,-2,6,x
CC(=O)N1CCc2cc(S(=O)(=O)NCCC(=O)N3CCN(c4ccccn4)CC3)ccc21,-7,7,0.37,1,0,32*,1

# Compound activity as filed in PubChem BioAssay.
